# Measured values taken from the supplement of paper PMC6555819.
# What was measured:
# Test in all cases: PBM binding z-score (relative to random genomic background probes); higher = stronger binding; sequences stand for … in GC…GCGATTGACAGCGTAGAATGAAGG
# [1] = test system: FXR:RXRa (NR concentration 270 nM, RXRa partner concentration 90 nM)
# Procedure, shortened: (§1)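 Custom Agilent 4×180K protein-binding microarrays carried double-stranded probes, each with a 34-nt variable region. These regions held direct-repeat seeds, single-nucleotide variants, half-site ablations and random human genomic background sequences. Ligand-free nuclear receptor dimers were incubated on the arrays for 1 h, antibodies against each partner (one per run) detected binding, and scanned fluorescence was regression-normalized. Binding z-scores take the random background probes as reference.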
# [2] = test system: LXRa:RXRa (NR concentration 270 nM, RXRa partner concentration 90 nM)
# Procedure, shortened: as §1
# [3] = test system: LXRa homodimer (NR concentration 270 nM)
# Procedure, shortened: as §1
# [4] = test system: LXRb:RXRa (NR concentration 270 nM, RXRa partner concentration 90 nM)
# Procedure, shortened: as §1
# [5] = test system: LXRb homodimer (NR concentration 270 nM)
# Procedure, shortened: as §1
# [6] = test system: PPARa:RXRa (NR concentration 270 nM, RXRa partner concentration 90 nM)
# Procedure, shortened: as §1
# [7] = test system: PPARg:RXRa (NR concentration 180 nM, RXRa partner concentration 90 nM)
# Procedure, shortened: as §1
# [8] = test system: PPARg:RXRa 270nM:90nM, anti-RXR (NR concentration 270 nM, RXRa partner concentration 90 nM)
# Procedure, shortened: as §1
# [9] = test system: PPARg:RXRa 30nM:10nM, anti-RXR (NR concentration 30 nM, RXRa partner concentration 10 nM)
# Procedure, shortened: as §1
# [10] = test system: PPARg:RXRa 90nM:30nM, anti-RXR (NR concentration 90 nM, RXRa partner concentration 30 nM)
# Procedure, shortened: as §1
# [11] = test system: PPARg:RXRa DBDmut IVT, anti-RXR (DBD mutation: RXRa K156A/R161A, NR concentration 270 nM, RXRa partner concentration 90 nM)
# Procedure, shortened: as §1
# [12] = test system: PPARg:RXRa IVT, anti-PPARg (NR concentration 270 nM, RXRa partner concentration 90 nM)
# Procedure, shortened: as §1
# [13] = test system: PPARg DBDmut:RXRa IVT, anti-PPARg (DBD mutation: PPARg1 K132A/R137A, NR concentration 270 nM, RXRa partner concentration 90 nM)
# Procedure, shortened: as §1
# [14] = test system: PPARg DBDmut IVT, anti-PPARg (DBD mutation: PPARg1 K132A/R137A, NR concentration 270 nM)
# Procedure, shortened: as §1
# [15] = test system: PPARg homodimer (NR concentration 180 nM)
# Procedure, shortened: as §1
# [16] = test system: PXR:RXRa (NR concentration 270 nM, RXRa partner concentration 90 nM)
# Procedure, shortened: as §1
# [17] = test system: PXR homodimer (NR concentration 270 nM)
# Procedure, shortened: as §1
# [18] = test system: RARa:RXR (NR concentration 270 nM, RXRa partner concentration 90 nM)
# Procedure, shortened: as §1
# [19] = test system: RARa homodimer (NR concentration 270 nM)
# Procedure, shortened: as §1
# [20] = test system: RARb:RXRa (NR concentration 270 nM, RXRa partner concentration 90 nM)
# Procedure, shortened: as §1
Sequence,PBM binding z-score [1],PBM binding z-score [2],PBM binding z-score [3],PBM binding z-score [4],PBM binding z-score [5],PBM binding z-score [6],PBM binding z-score [7],PBM binding z-score [8],PBM binding z-score [9],PBM binding z-score [10],PBM binding z-score [11],PBM binding z-score [12],PBM binding z-score [13],PBM binding z-score [14],PBM binding z-score [15],PBM binding z-score [16],PBM binding z-score [17],PBM binding z-score [18],PBM binding z-score [19],PBM binding z-score [20]
CGAACTAGGTCATCCAGGCCAGTGAATACATTGA,4.42,2.58,0.198,1.84,-0.0916,4.97,7.7,6.3,3.77,5.63,7.88,8.53,3.15,2.65,2.08,1.61,0.572,2.4,0.167,3.91
ATCTCTAGGTAAGACTCAGTTCAGAGAAGAACGC,0.455,0.578,0.401,-0.0123,0.78,-0.0205,0.366,0.339,0.28,0.268,1.92,1.16,1.58,0.9,1.02,0.856,1.56,0.299,0.962,0.134
GCTAACAGGCCATTTGGGTCACTCAATGACGGGC,0.418,0.268,-0.00824,0.389,-0.169,1.73,0.912,0.349,-0.624,-0.263,1.61,1.82,-0.246,-0.627,0.24,0.795,0.0442,1.03,-0.111,1.81
TCATATAGGTAATACAGGTGAAAGTGGGCATCTA,1.4,1.27,0.56,1.21,0.302,2.33,2.41,3.18,4.26,3.72,4.07,3.76,0.893,1.47,1.79,1.02,0.455,1.35,1.57,0.826
GATACAGGGTCAGATAGAGGCCAGAGTATGGAAA,4.95,3.16,0.138,3.03,0.456,4.58,3.32,3.11,1.18,2.09,1,2.53,1.35,0.368,2.7,3.26,0.844,4.13,0.243,3.97
AGCGAAAGGTCGACGAGGTGAGTATACACCGTTT,4.18,2.97,-0.376,2.37,-0.286,4.3,3.21,3.62,0.842,2.31,0.519,1.89,0.248,0.154,1.07,2.86,0.276,3.47,-0.0264,3.84
CCTTACGGGTCACTGACCGGTTATAGCATTTGGA,5.3,5.49,1.84,4.04,0.194,5,3.68,4.28,1.31,2.95,3.02,3.86,1.44,-0.432,2.45,2.93,0.0567,3.72,1.71,3.96
TCGAGTAGGTTAGCGGCATTCAGAATGGCGTCGA,-0.731,-0.487,-0.848,-0.653,-1.3,0.0919,-0.173,0.409,0.448,0.475,1.81,0.944,-1.28,-0.893,-1.05,-0.724,-0.924,-0.504,-1.29,0.21
CGAACGAGGGCATAAGTTGATAGCAAATGCCGAT,0.0955,-0.0152,-0.319,0.143,-0.74,1.49,1.93,2.59,0.799,2.34,2.66,1.67,-0.0137,-0.0553,0.0801,0.19,0.226,0.129,-0.269,1.58
CGTCAAAGTTTAAGGTAACGTAACAGAAAGCAGC,0.503,0.447,-0.218,0.466,-0.063,0.794,0.72,1.11,0.465,0.749,-0.15,0.591,0.678,-0.068,0.325,0.369,0.0704,0.975,0.46,2.12
CCAGACAGGTGAGGAGGTAACTCAGCCTCGATTA,-0.0226,0.276,0.253,0.35,-0.29,0.831,0.403,0.546,-0.128,0.0478,0.968,0.86,-0.637,-0.654,0.632,0.016,0.482,0.341,0.613,0.524
TCTTGTAGATCAACAGGATGTTAAGAAAGATCGA,0.365,0.173,-0.3,0.12,-0.659,0.612,0.227,1.3,2.66,1.97,1.7,0.652,0.783,1.26,-0.565,0.147,-0.381,0.44,0.0345,-0.191
CCTACTGTGCCAAAAAGGTCATTGATGCCGATAA,4.4,4.59,4.4,4.55,1.59,4.73,3.18,3.69,1.41,3,3.31,3.57,0.316,0.475,3.9,4.76,2.5,5.24,2.59,3.99
TCTTGTAGATCAATAGAGGTTAAGCAAGTGCGCT,0.958,2.62,0.281,1.34,-0.1,2.08,0.0342,1.71,2.75,2.4,1.66,1.19,0.792,-0.371,0.43,3.72,0.269,1.89,0.018,0.837
GCTGCTAGGACAACTGATGGTCAGCTAAAGCTCG,-0.547,-0.859,-0.672,-1.14,-1.05,-1.94,-0.0624,-0.895,-0.952,-1.12,0.688,-0.573,-1.55,-1.57,-1.24,-1.1,-1.66,-1.08,-1.4,0.341
